Screens deposited in PubChem by several laboratories.
cardiac RTF act = increases calcium sensitivity of human cardiac regulated thin filaments; IANBD-labeled TnC RTF fluorescence at EC20 calcium; 0% EC20 calcium, 100% full calcium; activation, % at 7.2 µM; 340,000 tested, 0.24% active;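 active means activation above the mean over all tested compounds plus 3 SD, cut at about 30% in these data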;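 further: rise in fluorescence read as greater calcium sensitivity of cardiac thin filaments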
RTF Ca sens inh = cardiac RTF calcium desensitization; inhibition, % at 7.15 µM; IANBD-labeled cardiac RTF, Ca2+ fluorescence; 340,000 tested, 0.12% active; AID 493244; P19429+P45379;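 active means inhibition above the mean inhibition of all tested compounds plus 3 SD, cut at about 17% in these data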;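 further: assay run at fixed EC70 calcium of 1.6 mM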
LANA DNA inh = inhibitors of KSHV LANA C-terminal domain DNA binding. MBP-C-LANA/FAM-LBS DNA binding, fluorescence polarization. inhibition, % at 9 µM. 340,000 tested, 0.078% active. AID 504423;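 active means highest replicate inhibition at or above 60% at 9 µM, even if other replicates fall short; inactive means all replicates below 60% inhibition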
Keap1-Nrf2 PPI = disrupts human Keap1 binding to Nrf2 peptide. 340,000 tested, 0.15% active. Keap1 Kelch-Nrf2 peptide fluorescence polarization, 1536-well. inhibition, % at 9.4 µM; in the data active means inhibition above about 12%;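 further: human Keap1 Kelch domain with fluorescein labeled Nrf2 9mer peptide probe; higher means more block of Keap1 binding to Nrf2 peptide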
Target sequence (Q14145 whole entry, looked up, the tested form may be a part): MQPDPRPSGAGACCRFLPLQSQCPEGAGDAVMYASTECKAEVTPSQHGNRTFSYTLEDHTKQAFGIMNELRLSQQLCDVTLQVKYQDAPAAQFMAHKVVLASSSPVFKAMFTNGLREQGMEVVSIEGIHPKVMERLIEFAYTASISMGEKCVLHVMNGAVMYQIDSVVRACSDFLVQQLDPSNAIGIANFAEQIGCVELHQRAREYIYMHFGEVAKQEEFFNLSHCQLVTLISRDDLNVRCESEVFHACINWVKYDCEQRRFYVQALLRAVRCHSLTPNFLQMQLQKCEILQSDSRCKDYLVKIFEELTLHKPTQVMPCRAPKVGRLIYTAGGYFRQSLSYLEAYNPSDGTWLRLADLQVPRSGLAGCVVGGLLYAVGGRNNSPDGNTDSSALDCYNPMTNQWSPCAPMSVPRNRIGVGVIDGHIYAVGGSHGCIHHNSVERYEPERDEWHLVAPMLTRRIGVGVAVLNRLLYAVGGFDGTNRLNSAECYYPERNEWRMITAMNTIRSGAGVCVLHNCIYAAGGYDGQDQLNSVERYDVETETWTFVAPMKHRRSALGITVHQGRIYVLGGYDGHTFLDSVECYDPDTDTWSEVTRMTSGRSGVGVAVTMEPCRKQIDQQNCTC
RTF Ca inh conf = confirmation of inhibitors of cardiac thin filament calcium sensitivity. 360 tested, 8% active. reconstituted cardiac thin filaments, calcium sensitivity fluorescence. shares compounds with RTF Ca sens inh. inhibition, % at 7.15 µM. AID 504635; in the data active means inhibition above about 18%
Hits are given with their value; - = inactive; . = no result shown; + = active, no number. Sampled rows, rich in hits. Any-hit rate of the full collection: about 0.5%.

SMILES	cardiac RTF act	RTF Ca sens inh	LANA DNA inh	Keap1-Nrf2 PPI	RTF Ca inh conf
COc1ccc2cc(/C=C3\SC(=S)NC3=O)c(N3CCOCC3)nc2c1	-	-	-	-	.
COc1ccc(CN(C)C(=O)COC(=O)c2c(-c3ccccc3Cl)noc2C)cc1	-	18	-	-	-
O=[N+]([O-])c1cccc(C2(O)COc3ccccc3O2)c1 (stereo unspecified)	-	-	-	-	.
CN1CCN(/N=C/c2ccc(Br)cc2)CC1	-	20	-	-	-
CCOc1ccc(CN(C)C(=O)c2cccnc2OCC)cc1OC	-	18	-	-	-
Cn1ccnc1SCC(=O)c1cc2ccccc2o1	-	-	-	-	.
COc1cccc2cc(-c3nc4ccccc4[nH]3)c(=O)oc12	-	-	-	-	.
Cc1ccc(-n2c(SCC(=O)O)nc3sc4c(c3c2=O)CCCC4)cc1	-	17	-	-	-
C=CC[C@@H](CC(=O)N[C@H](CO)Cc1ccccc1)C(=O)NC[C@H](OC(=O)[C@@H](CC=C)Cc1ccc(F)cc1)c1ccccc1	-	-	-	-	.
O=C(Nc1ccc(N2CCOCC2)c(Cl)c1)c1ccccc1Cl	-	50	-	-	-
CC1=CC(C)(C)C(C(=O)O)C(C(=O)O)C1 (stereo unspecified)	-	18	-	-	-
CC1CCN(C(=O)COC(=O)CSc2ccc(C(N)=O)cc2[N+](=O)[O-])CC1	-	17	-	-	-
CC(C)CCC1(CCO)C(=O)N=C(N)NC1=O (stereo unspecified)	-	-	-	-	.
COc1ccc(NC(=O)CC23CC4CC(CC(C4)C2)C3)cn1	-	17	-	-	-
CCOC(=O)/C(=C\c1ccc(N2CCC(c3ccccc3)=N2)cc1)C(C)=O	72	-	-	-	.
O=S(=O)(c1ccc(Br)cc1Cl)N1CCN(CCO)CC1	-	-	-	-	.
COCCn1nnnc1C(c1cc2ccc(C)cc2[nH]c1=O)N(Cc1ccco1)Cc1cccs1 (stereo unspecified)	-	17	-	-	-
COc1ccc(CCN(Cc2ccccn2)C(=S)Nc2cccc(SC)c2)cc1OC	-	20	-	-	-
Nc1ccc(S(=O)(=O)N2CCC(Cc3ccccc3)CC2)cc1	-	-	-	-	.
CN1CCN(c2nc3c(c(=O)n(C)c(=O)n3C)n2Cc2ccccc2F)CC1	52	-	-	-	.
CC(=O)N1CCc2cc(Br)cc(S(=O)(=O)NCCCN(C)Cc3ccccc3)c21	-	-	-	-	.
CCc1ccccc1NC(=O)C1(S(=O)(=O)c2ccc(C)cc2)CC1	-	17	-	-	-
CSC(=NCc1ccc(F)cc1)NS(=O)(=O)c1cccs1	-	17	-	-	-
CCOc1ccccc1C1C(C#N)=C(N)Oc2n[nH]c(CC)c21 (stereo unspecified)	-	-	-	-	.
CCOC(=O)C(Cc1cc(N)c(Oc2ccc(OC)cc2)c(N)c1)NC(C)=O (stereo unspecified)	-	-	-	-	.
SMILES	cardiac RTF act	RTF Ca sens inh	LANA DNA inh	Keap1-Nrf2 PPI	RTF Ca inh conf
CCc1oc2ccccc2c1C(=O)c1cc(Br)c(O)c(Br)c1	-	18	-	-	-
CC(C)c1ccc(NC(=O)CCN2C(=O)[C@@H]3Cc4ccccc4CN3C2=O)cc1	-	-	-	-	.
CC1CCCN(C(=O)COC(=O)CSc2ccc(C(N)=O)cc2[N+](=O)[O-])C1 (stereo unspecified)	-	-	-	-	.
CNC(=O)Oc1ccc2c(c1)[C@]1(C)CCN(C)C1N2C (stereo partly specified)	-	17	-	-	-
COc1cc(N)c(Cl)cc1C(=O)OCC(=O)NCC1CCCCC1	-	-	-	-	.
CCOc1cc(C2C(C#N)=C(N)OC3=C2C(=O)CC(C)(C)C3)cc([N+](=O)[O-])c1O (stereo unspecified)	-	-	-	-	.
CC(C)(C)C1CCc2c(C(=O)NNC(=O)CCCC(=O)O)csc2C1 (stereo unspecified)	-	17	-	-	-
COc1cccc2c1NC(C(=O)O)C1CC=CC21 (stereo unspecified)	-	19	-	-	-
CC(C)(C)n1nnnc1C(c1cccc(C#N)c1)N1CCCCCC1 (stereo unspecified)	-	23	-	-	-
Fc1ccc(Br)cc1C1C=C(c2ccc(Br)cc2)Nc2ncnn21 (stereo unspecified)	-	-	-	-	.
CCOC(=O)c1ccc2c(c1)NCc1cccc(OC)c1O2	-	-	-	-	.
CCc1cc2c(CN(C)Cc3ccccc3F)cc(=O)oc2cc1O	-	18	-	-	-
